Test results: PMC7862700, “An all-to-all approach to the identification of sequence-specific readers for epigenetic DNA modifications on cytosine”

Experiments:
Assay in all cases: DAPPL (digital affinity profiling via proximity ligation, sequencing); 10 mM Tris-HCl pH 7.5, 50 mM NaCl, 1 mM DTT, 4% glycerol, room temperature, 30 min; GST-TFs on glutathione beads, 16-mer random dsDNA library, 0.1% formaldehyde crosslink after washing; high values mean tight binding
Settings in all cases: protein: recombinant; tags: N-terminal GST; dsDNA, one strand shown
FLI1 = target: T1, FLI1 (Homo sapiens, UniProt Q01543 1-452)
T1 sequence: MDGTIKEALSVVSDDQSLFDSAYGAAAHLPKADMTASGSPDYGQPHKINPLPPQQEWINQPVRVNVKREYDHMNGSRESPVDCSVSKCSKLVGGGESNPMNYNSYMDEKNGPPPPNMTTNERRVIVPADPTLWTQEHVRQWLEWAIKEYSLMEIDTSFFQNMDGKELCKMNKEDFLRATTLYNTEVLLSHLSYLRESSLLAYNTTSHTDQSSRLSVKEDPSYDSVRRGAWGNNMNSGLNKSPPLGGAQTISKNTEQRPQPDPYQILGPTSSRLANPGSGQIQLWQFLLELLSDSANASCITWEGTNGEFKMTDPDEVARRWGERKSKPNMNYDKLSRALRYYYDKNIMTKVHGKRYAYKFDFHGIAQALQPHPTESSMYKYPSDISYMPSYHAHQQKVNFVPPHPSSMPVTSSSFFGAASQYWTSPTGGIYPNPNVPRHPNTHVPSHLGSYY
Outline: (§1)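 Human transcription factors were made in yeast as GST fusions, captured on glutathione beads and barcoded with DNA. With a tag-only sample included, the pool was incubated with 200 nmole of a random double-stranded 16-mer DNA library in Tris/NaCl/DTT/glycerol buffer at room temperature for 30 min, then crosslinked with 0.1% formaldehyde after washing, ligated by proximity, amplified and sequenced. For binding signal, each hexamer's read frequency for a factor is divided by its frequency for the tag-only sample.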

ELK1 = target: T2, ELK1 (Homo sapiens, UniProt P19419 1-428)
T2 sequence: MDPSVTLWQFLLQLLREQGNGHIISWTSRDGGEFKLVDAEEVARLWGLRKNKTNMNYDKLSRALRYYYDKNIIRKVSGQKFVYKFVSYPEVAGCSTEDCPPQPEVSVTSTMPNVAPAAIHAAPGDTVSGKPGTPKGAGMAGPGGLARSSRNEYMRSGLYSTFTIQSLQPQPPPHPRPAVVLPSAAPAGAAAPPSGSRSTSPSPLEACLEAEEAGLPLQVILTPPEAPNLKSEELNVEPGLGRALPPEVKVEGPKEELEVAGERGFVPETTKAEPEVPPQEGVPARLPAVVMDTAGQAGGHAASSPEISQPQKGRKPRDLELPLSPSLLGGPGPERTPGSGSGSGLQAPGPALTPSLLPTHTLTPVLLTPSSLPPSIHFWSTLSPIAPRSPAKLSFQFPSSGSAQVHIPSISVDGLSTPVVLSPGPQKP
Outline: as §1

GABPA = target: T3, GABPA (Homo sapiens, UniProt Q06546 1-454)
T3 sequence: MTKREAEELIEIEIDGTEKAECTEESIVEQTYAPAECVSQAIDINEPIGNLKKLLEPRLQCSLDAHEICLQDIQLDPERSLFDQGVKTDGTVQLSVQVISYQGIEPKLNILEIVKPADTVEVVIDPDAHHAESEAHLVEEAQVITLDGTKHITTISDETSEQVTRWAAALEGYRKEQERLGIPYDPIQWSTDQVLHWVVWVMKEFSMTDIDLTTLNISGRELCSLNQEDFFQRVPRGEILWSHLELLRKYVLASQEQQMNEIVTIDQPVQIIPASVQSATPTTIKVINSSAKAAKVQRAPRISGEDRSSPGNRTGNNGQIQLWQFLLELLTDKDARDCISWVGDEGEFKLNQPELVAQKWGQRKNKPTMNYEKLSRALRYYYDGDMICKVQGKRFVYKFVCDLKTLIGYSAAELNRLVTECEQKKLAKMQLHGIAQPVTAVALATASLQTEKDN
Outline: as §1

ERG = target: T4, ERG (Homo sapiens, UniProt P11308 1-479)
T4 sequence: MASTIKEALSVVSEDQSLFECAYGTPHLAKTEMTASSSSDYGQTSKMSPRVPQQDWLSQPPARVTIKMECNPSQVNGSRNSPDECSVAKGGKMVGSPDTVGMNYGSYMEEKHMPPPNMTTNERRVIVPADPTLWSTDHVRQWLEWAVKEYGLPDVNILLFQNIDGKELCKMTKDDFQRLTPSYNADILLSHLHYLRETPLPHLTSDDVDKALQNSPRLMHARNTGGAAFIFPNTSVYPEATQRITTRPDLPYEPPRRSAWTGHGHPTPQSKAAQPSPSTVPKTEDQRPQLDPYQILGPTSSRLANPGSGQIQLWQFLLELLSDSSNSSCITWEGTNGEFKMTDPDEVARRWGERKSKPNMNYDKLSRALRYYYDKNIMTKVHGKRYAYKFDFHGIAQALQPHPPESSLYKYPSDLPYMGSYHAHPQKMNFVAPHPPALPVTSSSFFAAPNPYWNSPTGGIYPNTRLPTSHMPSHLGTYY
Outline: as §1

ELF1 = ELF1 (Homo sapiens, UniProt P32519 1-619)
Outline: as §1

EHF = target: T5, EHF (Homo sapiens, UniProt Q9NZC4 1-300)
T5 sequence: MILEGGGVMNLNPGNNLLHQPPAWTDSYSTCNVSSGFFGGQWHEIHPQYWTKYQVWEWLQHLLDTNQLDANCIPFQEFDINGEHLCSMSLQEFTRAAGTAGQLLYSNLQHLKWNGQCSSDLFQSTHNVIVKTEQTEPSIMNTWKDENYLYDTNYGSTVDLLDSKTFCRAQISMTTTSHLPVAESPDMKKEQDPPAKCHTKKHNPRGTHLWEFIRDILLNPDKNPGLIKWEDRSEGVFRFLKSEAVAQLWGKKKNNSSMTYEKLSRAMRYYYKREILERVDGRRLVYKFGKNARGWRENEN
Outline: as §1

SPI1 = SPI1 (Homo sapiens, UniProt P17947 1-270)
Outline: as §1

SPIB = SPIB (Homo sapiens, UniProt Q01892 1-262)
Outline: as §1

ELK3 = target: T6, ELK3 (Homo sapiens, UniProt P41970 1-407)
T6 sequence: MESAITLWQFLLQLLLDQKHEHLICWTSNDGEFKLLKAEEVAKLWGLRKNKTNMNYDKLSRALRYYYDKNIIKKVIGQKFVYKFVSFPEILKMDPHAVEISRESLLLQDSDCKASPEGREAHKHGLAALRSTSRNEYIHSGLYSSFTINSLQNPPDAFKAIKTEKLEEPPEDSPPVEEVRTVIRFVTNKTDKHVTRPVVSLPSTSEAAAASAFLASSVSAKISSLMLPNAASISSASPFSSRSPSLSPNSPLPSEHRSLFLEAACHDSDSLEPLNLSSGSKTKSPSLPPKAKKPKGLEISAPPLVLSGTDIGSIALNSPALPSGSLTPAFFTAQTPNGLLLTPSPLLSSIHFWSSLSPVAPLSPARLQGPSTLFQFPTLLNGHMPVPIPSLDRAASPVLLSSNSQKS
Outline: as §1

Chain of ELF1 (P32519 whole entry): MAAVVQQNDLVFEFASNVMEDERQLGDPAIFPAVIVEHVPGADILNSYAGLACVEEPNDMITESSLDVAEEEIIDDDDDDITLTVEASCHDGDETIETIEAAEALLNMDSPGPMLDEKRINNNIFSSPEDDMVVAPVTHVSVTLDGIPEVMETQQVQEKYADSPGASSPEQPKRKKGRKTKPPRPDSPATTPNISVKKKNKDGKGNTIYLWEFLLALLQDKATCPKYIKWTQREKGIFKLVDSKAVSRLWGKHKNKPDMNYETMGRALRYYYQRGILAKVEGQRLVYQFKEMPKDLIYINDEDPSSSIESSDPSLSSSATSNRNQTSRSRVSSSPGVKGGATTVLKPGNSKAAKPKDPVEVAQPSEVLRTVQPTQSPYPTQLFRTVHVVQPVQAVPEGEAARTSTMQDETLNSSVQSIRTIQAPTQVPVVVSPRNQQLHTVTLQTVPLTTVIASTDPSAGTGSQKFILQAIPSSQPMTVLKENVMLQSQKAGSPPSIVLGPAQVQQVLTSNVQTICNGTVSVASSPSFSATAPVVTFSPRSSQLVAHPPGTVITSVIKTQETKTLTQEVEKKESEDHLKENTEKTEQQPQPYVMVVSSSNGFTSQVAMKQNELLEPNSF
Chain of SPIB (Q01892 whole entry): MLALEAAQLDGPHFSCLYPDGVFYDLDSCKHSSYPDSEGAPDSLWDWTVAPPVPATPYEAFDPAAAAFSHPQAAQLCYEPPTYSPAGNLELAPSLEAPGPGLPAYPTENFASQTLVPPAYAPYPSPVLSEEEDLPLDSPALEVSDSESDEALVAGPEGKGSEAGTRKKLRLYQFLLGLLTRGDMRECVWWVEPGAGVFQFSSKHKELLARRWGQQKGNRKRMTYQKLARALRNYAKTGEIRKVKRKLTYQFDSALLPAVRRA

Sequence	binding signal (FLI1)	binding signal (ELK1)	binding signal (GABPA)	binding signal (ERG)	binding signal (ELF1)	binding signal (EHF)	binding signal (SPI1)	binding signal (SPIB)	binding signal (ELK3)
ACCCAT	1.18 fold enrichment (6-mer frequency, TF over GST control)	1.21 fold enrichment (6-mer frequency, TF over GST control)	1.33 fold enrichment (6-mer frequency, TF over GST control)	1.23 fold enrichment (6-mer frequency, TF over GST control)	1.25 fold enrichment (6-mer frequency, TF over GST control)	1.16 fold enrichment (6-mer frequency, TF over GST control)	1.17 fold enrichment (6-mer frequency, TF over GST control)	1.33 fold enrichment (6-mer frequency, TF over GST control)	1.24 fold enrichment (6-mer frequency, TF over GST control)
ATGCTT	1.35 fold enrichment (6-mer frequency, TF over GST control)	1.42 fold enrichment (6-mer frequency, TF over GST control)	1.26 fold enrichment (6-mer frequency, TF over GST control)	1.32 fold enrichment (6-mer frequency, TF over GST control)	1.27 fold enrichment (6-mer frequency, TF over GST control)	1.29 fold enrichment (6-mer frequency, TF over GST control)	1.24 fold enrichment (6-mer frequency, TF over GST control)	1.4 fold enrichment (6-mer frequency, TF over GST control)	1.36 fold enrichment (6-mer frequency, TF over GST control)
GATTCT	1.28 fold enrichment (6-mer frequency, TF over GST control)	1.22 fold enrichment (6-mer frequency, TF over GST control)	1.29 fold enrichment (6-mer frequency, TF over GST control)	1.21 fold enrichment (6-mer frequency, TF over GST control)	1.26 fold enrichment (6-mer frequency, TF over GST control)	1.26 fold enrichment (6-mer frequency, TF over GST control)	1.3 fold enrichment (6-mer frequency, TF over GST control)	1.27 fold enrichment (6-mer frequency, TF over GST control)	1.33 fold enrichment (6-mer frequency, TF over GST control)
AGATTT	1.12 fold enrichment (6-mer frequency, TF over GST control)	1.14 fold enrichment (6-mer frequency, TF over GST control)	1.08 fold enrichment (6-mer frequency, TF over GST control)	1.21 fold enrichment (6-mer frequency, TF over GST control)	1.11 fold enrichment (6-mer frequency, TF over GST control)	1.2 fold enrichment (6-mer frequency, TF over GST control)	1.13 fold enrichment (6-mer frequency, TF over GST control)	1.09 fold enrichment (6-mer frequency, TF over GST control)	1.01 fold enrichment (6-mer frequency, TF over GST control)
AGCACT	1.38 fold enrichment (6-mer frequency, TF over GST control)	1.52 fold enrichment (6-mer frequency, TF over GST control)	1.41 fold enrichment (6-mer frequency, TF over GST control)	1.48 fold enrichment (6-mer frequency, TF over GST control)	1.4 fold enrichment (6-mer frequency, TF over GST control)	1.36 fold enrichment (6-mer frequency, TF over GST control)	1.4 fold enrichment (6-mer frequency, TF over GST control)	1.44 fold enrichment (6-mer frequency, TF over GST control)	1.62 fold enrichment (6-mer frequency, TF over GST control)
TGCTCG	1.3 fold enrichment (6-mer frequency, TF over GST control)	1.2 fold enrichment (6-mer frequency, TF over GST control)	1.21 fold enrichment (6-mer frequency, TF over GST control)	1.17 fold enrichment (6-mer frequency, TF over GST control)	1.18 fold enrichment (6-mer frequency, TF over GST control)	1.17 fold enrichment (6-mer frequency, TF over GST control)	1.35 fold enrichment (6-mer frequency, TF over GST control)	1.27 fold enrichment (6-mer frequency, TF over GST control)	1.04 fold enrichment (6-mer frequency, TF over GST control)
TGAATA	1.05 fold enrichment (6-mer frequency, TF over GST control)	1.11 fold enrichment (6-mer frequency, TF over GST control)	1.2 fold enrichment (6-mer frequency, TF over GST control)	1.08 fold enrichment (6-mer frequency, TF over GST control)	1.1 fold enrichment (6-mer frequency, TF over GST control)	1.12 fold enrichment (6-mer frequency, TF over GST control)	1.08 fold enrichment (6-mer frequency, TF over GST control)	1.05 fold enrichment (6-mer frequency, TF over GST control)	1.06 fold enrichment (6-mer frequency, TF over GST control)
TTTTGG	1.35 fold enrichment (6-mer frequency, TF over GST control)	1.42 fold enrichment (6-mer frequency, TF over GST control)	1.47 fold enrichment (6-mer frequency, TF over GST control)	1.26 fold enrichment (6-mer frequency, TF over GST control)	1.36 fold enrichment (6-mer frequency, TF over GST control)	1.37 fold enrichment (6-mer frequency, TF over GST control)	1.5 fold enrichment (6-mer frequency, TF over GST control)	1.63 fold enrichment (6-mer frequency, TF over GST control)	1.31 fold enrichment (6-mer frequency, TF over GST control)
